40 sequences from the supplement of paper PMC6555819 can be followed below.

The assay concerns VDR:RXRa (NR concentration 270 nM, RXRa partner concentration 90 nM). Description: PBM binding z-score (relative to random genomic background probes); higher = stronger binding; sequences stand for … in GC…GCGATTGACAGCGTAGAATGAAGG
As to the method: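 Protein-binding microarray (Agilent 4x180K custom design, double-stranded 60-nt probes: 5' GC cap, 34-nt variable region, 24-nt constant primer region; full probe sequence given). Purified or IVT nuclear receptor:RXRα heterodimers (3:1 NR:RXRα, mostly 270:90 nM) or homodimers were incubated for 1 h in PBS with 2% milk and no ligand, then detected with Alexa488 antibodies. Fluorescence from o1-orientation probes (~5 replicates averaged) was converted to z-scores against 500 random hg19 background probes. Variable regions are seed direct-repeat (DR0–DR5) sites, all their single-nucleotide variants and half-site ablations.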
In turn, ACTATTAGTTGACTAAGGGCAACCGATACGACGC returned a PBM binding z-score of 1.29.

On to TCGAGTAGGTTATTCGGGGCATTCAGCCAACATA, for which the PBM binding z-score came to 4.03.

In the case of AATACAGGGTCACTAGGGCAGAGTAGGTACGAAT, the PBM binding z-score worked out at 4.5.

Regarding CGTCCTAGGTCAAGGTCAGTGAAAGAGACTCGAA, the PBM binding z-score worked out at 3.2.

As to CATACAGGGTGAGCTAGGCCAGAGTAGGGACGGC, the PBM binding z-score was -0.189.

With TCTGCTAGGTCAACGATGGTCAGCTGATCTGCTA, the PBM binding z-score came out at 1.73.

In the case of ATCTCTAGGTAACCAAGTTCACTGAATGCCGAAC, the PBM binding z-score came to 5.34.

Consider AGAACGAGGGCACGCTGAGGTGATAGCAGAGTAG, for which the PBM binding z-score stood at 1.78.

The sequence CGACCAAGGTCAGAGAGGTCAGTGAATGCCGAGT registered a PBM binding z-score of 7.47.

AGAATGAGGTTATTAAGATGAGGGAATTGCGGTC had a PBM binding z-score of 1.15.

As to ATCTCTAGGTAAAGTTCTGTGAAAGATCGATAGA, the PBM binding z-score was found to be 0.335.

Sequence TCTTGTAGATCAATAGAGGTTAAGACAGTGCGCT yielded a PBM binding z-score of 1.7.

In turn, ACAGACAGGTGATGAAGGTAAGTCAGGCTATCAT gave a PBM binding z-score of -0.133.

ATCGAATGGTCGACGAGGTGAGTATACACCGTTT returned a PBM binding z-score of 0.0601.

CCTACTGGGCCATTCGGAGGTCATTGATCATATG showed a PBM binding z-score of 3.03.

Regarding ATATGTAGGTTACATCCGGGTTATTCAGGCTATG, the PBM binding z-score was 1.68.

TCTAGCAGGCCAGAGGGTCACGCAAGAGGTACGG: the PBM binding z-score was 2.52.

With TCTGCTAGGTCAACGATCGTCAGCTAATCTGCTA, the PBM binding z-score was determined as 1.03.

Turning to ATCACTAGGTAACAAGTTCAGTGAAAGAGAGGAC, the PBM binding z-score stood at 1.6.

As for TCTAGTTGGTCAAAGGTCACACTCTCGAAATGCG, the PBM binding z-score was 5.

For the sequence GCGACTGGGGCATCGGCAGGTTACCATAACTTAA, the PBM binding z-score is -0.199.

ATCGAAAGGTCGAGGTGACTATAGAGAAAGGGAA yielded a PBM binding z-score of 2.55.

Consider TAGCCTAGGTCAGATCGGCCCAGTATACGCTATA, for which the PBM binding z-score was found to be 0.134.

Sequence GCTTACGGGTCAAGGGTTATAGCATGAATAGAAT returned a PBM binding z-score of 4.33.

Turning to ATATGTAGGTTAAGGGTCATTCGGGTTGGTTCGC, the PBM binding z-score was found to be 6.18.

As to CGAACGAGGTCAAGGACAGTGAATCTCCGCACGC, the PBM binding z-score is 5.09.

On to ATCTCTAGGCAAGACTCAGTTCAGTGAAGAACGC, for which the PBM binding z-score is -0.0651.

In turn, ACTAGCACGCCAAGGGTCACTCAAGATTAGTCCG came in with a PBM binding z-score of 2.97.

Sequence TATACAGGGTGAAAGGCCAGAGTACGAATGTCGA had a PBM binding z-score of 0.682.

ATATGTATGTTAGCTGGGGTCATTCAGACTAGGC gave a PBM binding z-score of 5.07.

Take CCAGACAGGGGAGAAGGTAACTCAGCCTCGATTA: the PBM binding z-score is -0.544.

Consider ATATGGAGGTTACATCCGGGTCATTCAGGCTATG, for which the PBM binding z-score is 5.05.

ACTAGCAGCCCAAGTTTGGGTCACTCAAACAAAG showed a PBM binding z-score of 0.327.

Consider ACTATTAGTGGACTTAGGGCAACCGATACGACGC, for which the PBM binding z-score was determined as 0.119.

For the sequence ACTAGCAGGCCAAGGGTCACTCATGATTAGTCCG, the PBM binding z-score came to 2.64.

In turn, AGTCAAAGTTCACTACGTAACGTAAGATTCAGCT registered a PBM binding z-score of 3.72.

As for GCAGACAGGTGAAACGGAGGTAACTCAGGGTGGC, the PBM binding z-score is -0.2.

With CCTTACGGGTCACGAGGGTATAGCACGACGAGCG, the PBM binding z-score amounted to 5.04.

The sequence CCTAGCAGGCCAATCTTGGTCACTCAAGGCTTGA came in with a PBM binding z-score of -0.601.

ATATGTAGGTTTGCTGGGGTCATTCAGACTAGGC showed a PBM binding z-score of 5.56.
